From PubChem BioAssay AID1159580 (chemical genetic matrix, 2015)
Values joined by “and” are separate entries in the source; they are usually repeats but may differ in a detail not shown here. Identical values can stand only once. About 2,000 (36%) of roughly 5,500 compounds were called active. Inconclusive results (about 18%) are left out. Cut-off read from the data, not from the text of the source: active = normalized growth mostly below about 0.91 (no sharp cut-off); inconclusive = no clear call, values can overlap the other calls; inactive = mostly above about 0.92. This is one part of the list.

Experiment: chemical genetic growth profiling, strain panel (AID 1159580);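 note: tested at 20 µM; growth read once vehicle control cultures reached saturation at 30 °C; 1 = growth at the plate median or of vehicle wells; lower values mean less growth of the strain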
Conditions: S. cerevisiae deletion strains, growth OD

Measured: normalized growth

Cc1cc(C)cc(OCC2CNC(=O)O2)c1 (stereo unspecified)
inactive: locus YAL013W, strain DEP1, stronger effect = lower value 1.01 | locus YAL021C, strain ccr4, stronger effect = lower value 0.995 | locus YAL026C, strain drs2, stronger effect = lower value 0.977 | locus YAL030W, strain snc1, stronger effect = lower value 0.984 | locus YBL061C, strain skt5, stronger effect = lower value 0.97 | locus YBR009C, strain hhf1, stronger effect = lower value 0.985 | locus YBR021W, strain FUR4, stronger effect = lower value 1.02 | locus YBR023C, strain chs3, stronger effect = lower value 0.972 | locus YBR171W, strain sec66, stronger effect = lower value 0.963 | locus YBR229C, strain ROT2, stronger effect = lower value 1 | locus YBR231C, strain swc5, stronger effect = lower value 0.992 | locus YBR279W, strain paf1, stronger effect = lower value 0.969 | locus YCL011C, strain gbp2, stronger effect = lower value 0.977 | locus YCL016C, strain dcc1, stronger effect = lower value 0.979 | locus YCL029C, strain bik1, stronger effect = lower value 1.01 | locus YCL061C, strain MRC1, stronger effect = lower value 0.973 | locus YCL069W, strain vba3, stronger effect = lower value 0.975 | locus YCR088W, strain abp1, stronger effect = lower value 0.977 | locus YDL005C, strain med2, stronger effect = lower value 0.97 | locus YDL035C, strain GPR1, stronger effect = lower value 1.02 | locus YDL040C, strain nat1, stronger effect = lower value 0.972 | locus YDL074C, strain BRE1, stronger effect = lower value 1.03 | locus YDL101C, strain DUN1, stronger effect = lower value 1.02 | locus YDL134C, strain PPH21, stronger effect = lower value 1.02 | locus YDL185W, strain tfp1, stronger effect = lower value 1.02 | locus YDL192W, strain arf1, stronger effect = lower value 1.01 | locus YDR001C, strain nth1, stronger effect = lower value 0.979 | locus YDR069C, strain doa4, stronger effect = lower value 0.986 | locus YDR101C, strain arx1, stronger effect = lower value 1.01 | locus YDR137W, strain rgp1, stronger effect = lower value 0.92 | locus YDR150W, strain NUM1, stronger effect = lower value 1.02 | locus YDR159W, strain sac3, stronger effect = lower value 0.986 | locus YDR162C, strain NBP2, stronger effect = lower value 1.03 | locus YDR195W, strain ref2 0.97 | locus YDR297W, strain sur2, stronger effect = lower value 0.976 | locus YDR318W, strain mcm21, stronger effect = lower value 1.02 | locus YDR334W, strain swr1, stronger effect = lower value 0.966 | locus YDR335W, strain msn5, stronger effect = lower value 0.971 | locus YDR388W, stronger effect = lower value 1.01 | locus YDR392W, strain spt3, stronger effect = lower value 0.983 | locus YDR502C, strain sam2, stronger effect = lower value 1.02 | locus YEL003W, strain gim4, stronger effect = lower value 0.981 | locus YEL037C, strain rad23, stronger effect = lower value 0.979 | locus YEL061C, strain CIN8 (second series), stronger effect = lower value 0.966 | locus YEL061C, strain CIN8, stronger effect = lower value 1 | locus YER015W, strain faa2, stronger effect = lower value 0.982 | locus YER016W, strain bim1, stronger effect = lower value 0.983 | locus YER110C, stronger effect = lower value 1.01 | locus YER111C, strain swi4, stronger effect = lower value 0.971 | locus YER155C, strain BEM2 (second series), stronger effect = lower value 0.972 | locus YER155C, strain BEM2, stronger effect = lower value 1.02 | locus YER167W, strain BCK2, stronger effect = lower value 1.02 | locus YGL078C, strain dbp3, stronger effect = lower value 1.01 | locus YGL086W, strain mad1, stronger effect = lower value 1.01 | locus YGL167C, strain pmr1, stronger effect = lower value 0.971 | locus YGL173C, strain kem1, stronger effect = lower value 0.966 | locus YGL227W, strain vid30, stronger effect = lower value 0.972 | locus YGL240W, strain doc1, stronger effect = lower value 0.976 | locus YGL248W, strain PDE1, stronger effect = lower value 1.01 | locus YGL253W, strain hxk2, stronger effect = lower value 0.97 | locus YGR078C, strain PAC10, stronger effect = lower value 1.01 | locus YGR135W, strain pre9, stronger effect = lower value 0.998 | locus YGR229C, strain SMI1, stronger effect = lower value 1.02 | locus YGR252W, strain gcn5, stronger effect = lower value 1 | locus YHR013C, strain ard1, stronger effect = lower value 0.928 | locus YHR027C, strain rpn1, stronger effect = lower value 0.964 | locus YHR030C, strain SLT2, stronger effect = lower value 1.01 and 1.04 | locus YHR079C, strain IRE1 (second series), stronger effect = lower value 1.02 | locus YHR079C, strain IRE1, stronger effect = lower value 1.05 | locus YHR094C, strain hxt1, stronger effect = lower value 1.02 | locus YHR129C, strain ARP1, stronger effect = lower value 1.02 | locus YHR142W, strain chs7, stronger effect = lower value 0.968 | locus YHR200W, strain rpn10, stronger effect = lower value 1.02 | locus YIL066C, strain RNR3, stronger effect = lower value 1.02 | locus YIL073C, strain SPO22, stronger effect = lower value 1.03 | locus YIL125W, strain kgd1, stronger effect = lower value 1.01 | locus YIR030C, strain dcg1, stronger effect = lower value 1.02 | locus YJL092W, strain hpr5, stronger effect = lower value 0.972 | locus YJL095W, strain BCK1 (second series), stronger effect = lower value 0.971 | locus YJL095W, strain BCK1, stronger effect = lower value 1.01 and 1.02 | locus YJL115W, strain asf1, stronger effect = lower value 0.965 | locus YJL129C, strain trk1, stronger effect = lower value 0.974 | locus YJL134W, strain LCB3, stronger effect = lower value 1.02 | locus YJL154C, strain vps35, stronger effect = lower value 0.973 | locus YJL164C, strain tpk1, stronger effect = lower value 0.98 | locus YJL166W, strain qcr8, stronger effect = lower value 0.981 | locus YJL168C, strain set2, stronger effect = lower value 1.02 | locus YJL187C, strain SWE1 (second series), stronger effect = lower value 1.01 | locus YJL187C, strain SWE1, stronger effect = lower value 0.982 | locus YJR043C, strain POL32, stronger effect = lower value 1.02 | locus YJR066W, strain TOR1, stronger effect = lower value 0.99
